VLA-4 inh – inhibition in a human VLA-4 binding assay; VLA-4 expressing cells, ligand binding flow cytometry; AID 2557; inhibition, % (about 7 µM as worked out from the volumes in the protocol); P13612; 0.2% of 330,000 active; in the data active means inhibition above about 50%
APOBEC3A inh – inhibitors of human APOBEC3A DNA deaminase. 0.41% of 330,000 active. inhibition, % at 20 µM. recombinant A3A, FAM/TAMRA ssDNA deamination fluorescence. P31941;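 active means at least 40% inhibition at 20 µM here, with at most 30% in a related deaminase screen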;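 further: plate controls were A3A with DMSO for no effect and wells lacking A3A enzyme for full effect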
beta cell repl – MIN6 beta-cell proliferation induction; AID 2380; proliferation, % at 10 µM; MIN6 cells proliferation, ATPlite luminescence, 48 h; cells starved in 0.2% serum; 100% = growth in 10% serum; 0.29% of 330,000 active;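 active means compounds whose signal lies at least 3.5 SD above the mean of all wells on their plate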;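 further: 0% = DMSO-treated cells in low-serum medium and 100% = 10% serum control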
CendR NRP1 mod – modulators of CendR peptide binding to human neuropilin-1. FAM-RPARPAR peptide binding to NRP-1, fluorescence polarization. inhibition, % at 25 µM. 0.85% of 360,000 active. O14786;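 active means inhibition or corrected inhibition above about 18%, plus a signal ratio from 0.5 to 1.5, limit read from the data, passing the limit was not always enough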
A3G deaminase – inhibitors of human APOBEC3G DNA deaminase; recombinant A3G, ssDNA deamination FAM/TAMRA fluorescence; Q9HC16; 0.28% of 330,000 active; inhibition, % at 20 µM;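 active means inhibition of at least 40% at 20 µM, with no more than 30% in the related APOBEC3A deaminase screen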;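 further: plate controls were DMSO wells with A3G for no effect and wells lacking A3G enzyme for full effect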
* marks the source's active call; other numbers are inactive results; . = no result given. Rows were chosen to be rich in hits. Some 1.8% of all compounds tested hit in one or more screens of this group.

SMILES	VLA-4 inh	APOBEC3A inh	beta cell repl	CendR NRP1 mod	A3G deaminase
CCOc1ccc(/C=C2/Sc3ccc(C(=O)NCC4CCCO4)cc3N(C)C2=O)cc1OC (centres undefined)	6	-5	0	27*	-6
O=C1c2ccccc2C(=O)c2c1ccc(O)c2O	.	.	.	83*	.
COc1ccc(NS(=O)(=O)c2cccc(C(=O)N3CCN(C/C=C/c4ccccc4)CC3)c2)cc1	.	.	.	-3	.
CCCn1nnnc1SCC(=O)N1C(C)CCCC1C (centres undefined)	10	-6	1	22*	-3
CC(C)NC(=S)N/N=C/c1cccnc1	4	-2	0	37*	-6
Cc1ccc(S(=O)(=O)Nc2ccc(N3CCOCC3)cc2)cc1C	2	-2	-1	-5	-11
O=C(NCCC(=O)N(Cc1ccco1)Cc1cccs1)c1ccc(Br)cc1	-7	0	0	5	-4
Cc1ccsc1CN(C(=O)c1ccc([N+](=O)[O-])cc1)C1CCS(=O)(=O)C1 (centres undefined)	-7	1	2	18	-3
Cc1cccc(-n2ccc(=O)c(C(=O)Nc3ccc(S(=O)(=O)Nc4onc(C)c4C)cc3)n2)c1	28	-3	-2	36*	-2
CCN(CC)C(=O)c1cccc(-c2csc(C(NC(C)=O)c3cccc(OC)c3)n2)c1 (centres undefined)	.	.	.	22*	.
CS(=O)(=O)c1cccc(C(=O)NCc2ccccc2)c1	20	1	-2	-5	-1
CCOC(=O)C1=C(C)NC2=C(C(=O)CCC2)C1c1cn(Cc2ccc(Cl)cc2Cl)nc1-c1ccccc1 (centres undefined)	4	0	-3	25*	-1
O=C(c1cc2ccccc2o1)N1CCN(S(=O)(=O)c2c(F)cccc2F)CC1	8	-3	-3	33*	-7
COc1ccc(C2C(C(=O)Nc3ccc(F)cc3)=C(C)Nc3nc(CCCO)nn32)cc1 (centres undefined)	13	-1	-1	20*	-14
Cc1cc(C(=O)COC(=O)c2ccc(F)cc2F)c(C)n1C1CC1	5	-7	-4	14	-9
Cc1ccc(NC(=O)Cc2noc3ccccc23)cc1	2	0	-2	-5	-3
COC(C[C@@H](O)C[C@H](O)[C@@H](C)OCc1ccccc1)OC	.	5	-2	21*	-3
CC(C)N(C(=O)[C@H]1CC(CC(=O)NC(C)(C)C)C(=O)N2CCc3c([nH]c4ccccc34)[C@]12C)C(C)C (some centres undefined)	16	-4	-3	-1	-6
O=c1nc2c(O)cccn2c2c1c(=O)[nH]c1ccccc12	.	.	.	48*	.
COc1ccccc1CNC(=O)c1cc(-c2ccccc2)nn1CC1CC(c2cccc([N+](=O)[O-])c2)=NO1 (centres undefined)	.	-2	-5	-26	-2
COc1ccc(C)cc1NC(=O)C(c1ccccc1)N1CCN(CC(=O)NC2CC2)CC1 (centres undefined)	.	0	-1	-4	0
O=[N+]([O-])c1ccc(Oc2ncccn2)cc1	-2	-1	-1	8	-9
O=C(COC(=O)C1CC(O)CN1C(=O)Oc1ccccc1)c1ccc(Br)cc1 (centres undefined)	1	19	0	-9	3
CC(=O)c1ccc(N2CCN(C(=O)[C@H](C)NC(=O)c3ccccc3Cl)CC2)cc1	2	-1	0	-4	-4
COc1ccc(N/C(N)=N/c2nc(C)cc(C)n2)c(OC)c1	-4	-3	2	30*	-6
SMILES	VLA-4 inh	APOBEC3A inh	beta cell repl	CendR NRP1 mod	A3G deaminase
CC(C)CCn1c(-c2nonc2N)nc2ccccc21	-1	1	4	4	1
O=C(Nc1nc2ccccc2[nH]1)c1ccc(S(=O)(=O)N2CCOCC2)cc1	1	-3	-2	7	-8
C=CCn1c(SCCOc2ccccc2)nnc1C(C)NC(=O)c1ccccc1 (centres undefined)	-29	-2	3	-2	-5
O=C(O)CC(c1ccc(Br)cc1)N1Cc2ccccc2C1=O (centres undefined)	6	0	1	1	-5
Cc1ccc(S(=O)(=O)CCC(=O)OCc2cc(C)ccc2C)cc1	8	2	0	27*	-6
Cc1cccc(N(C(=O)c2snc(C(N)=O)c2N)C(C(=O)NC2CCCC2)c2ccco2)c1 (centres undefined)	.	-3	0	5	-10
Cc1cccc(NCc2ccccc2O)c1C	7	-4	-1	42*	0
CCOC(=O)C1=C(C)NC2=C(C(=O)c3ccccc32)C1c1cccnc1 (centres undefined)	2	-2	0	40*	1
COc1ccc(N2CCN(C(=O)c3ccc4c(c3)CC(c3ccccc3)OC4=O)CC2)cc1 (centres undefined)	.	-3	-2	6	-4
COC(=O)Nc1ccc(S(=O)(=O)N2CCCc3cccc(O)c32)cc1	-6	0	-2	-1	-6

Source: PubChem BioAssay (several laboratories)
